# In all, about 360,000 compounds went through this assay and about 11,000 (3.1%) were called active. Not shown: some 4% with an inconclusive outcome. The call rests on the fitted dose curve; in most records, active means well fitted inhibition curve with a large enough effect; inconclusive means small, poorly fitted or top-dose-only effect; inactive means no such curve, though single readings can be large or run the other way. Only a selection was taken, and actives are over-represented in it overall.
# Molecular target: Schistosoma mansoni thioredoxin glutathione reductase (TGR) (UniProt Q962Y6)
# Experiment: qHTS Assay for the Inhibitors of Schistosoma Mansoni Peroxiredoxins; further: nearly all actives have a fitted effect of over 60% in size
# Details: purified TGR, DTNB reduction, TNB absorbance 405 nm; series mostly up to 114 µM; activity change, negative = inhibition: at the top concentration
# Procedure, shortened: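 Kinetic colorimetric format: TGR-catalysed, NADPH-driven DTNB reduction monitored via TNB absorbance. Enzyme dispensed at 20 nM; compound exposure 15 min at room temperature before reaction start.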
# On the % scale 0 is the no-effect control and ±100 the full control effect; potency means the concentration at half of the fitted maximal effect.
SMILES,"activity change, negative = inhibition",Potency
COc1cccc(-c2n[nH]c3c2C(c2cccc(O)c2)N(C)C3=O)c1 (stereo unspecified),-2.88% (inactive),–
Cc1ccc(C2C=C(c3ccc(Cl)cc3)Nc3nc(NC(=O)CCC(=O)O)nn32)cc1 (stereo unspecified),–,17.8 µM (active)
COc1cccc(CNC(=O)Cn2ncn3c(cc4ccccc43)c2=O)c1,1.74% (inactive),–
COc1ccccc1CNC(=O)CCCn1c(=O)c2ccccc2n(CC(=O)Nc2ccc(C)cc2Cl)c1=O,6.54% (inactive),–
Cc1ccn(C(CC(=O)c2ccc(Br)cc2)C(=O)O)n1 (stereo unspecified),–,8.91 µM (active)
O=C(COc1ccc(Cl)cc1)Nc1ccccc1OCc1cc(=O)n2ccccc2n1,2.3% (inactive),–
CCCN(CCC)C(=O)Cn1c(=O)n(-c2ccc(Cl)cc2)c(=O)c2c3c(sc21)CCCCC3,6.95% (inactive),–
N#CC1=C(N)Oc2c(c(=O)oc3ccccc23)C1c1ccccc1OC(=O)c1cccs1 (stereo unspecified),-28.1% (inactive),–
CC(=O)N(CN1C(=O)C2CC=CCC2C1=O)c1cccc(Cl)c1 (stereo unspecified),-19.7% (inactive),–
COC(=O)c1sccc1NN1C(=O)c2ccccc2C1=O,-0.191% (inactive),–
Cc1ccc(-c2nnc(SCc3ccccc3C)o2)cc1,-5.42% (inactive),–
COc1ccc(Cc2nc3ccc(C(=O)NCc4ccccc4C)cc3o2)cc1,3.84% (inactive),–
O=C(CSCc1cnn(-c2ccccc2)c1-n1cccc1)NCc1ccccc1Br,23.9% (inactive),–
CCOC(=O)Cn1c(=O)n(-c2ccccc2OC)c2nc(-c3cccc(F)c3)nc(C(N)=O)c21,0.122% (inactive),–
CCCCn1c(CNC(=O)C23CC4CC(CC(C4)C2)C3)nnc1SCC(=O)Nc1ccc(C)cc1,-6.55% (inactive),–
CCOC(=O)C(=CNc1cccc(C)n1)C(=O)OCC,6.03% (inactive),–
Cc1cccn2c(=O)c3cc(C(=O)NCCN4CCOCC4)c(=N)n(Cc4cccnc4)c3nc12,-32.4% (inactive),–
CCC1(C)Cc2c(sc3[nH]c(=S)n(Cc4ccccc4)c(=O)c23)CO1 (stereo unspecified),-10.7% (inactive),–
CCc1ccccc1NS(=O)(=O)c1ccc2nc(-c3ccccc3)[nH]c2c1,-1.94% (inactive),–
CCN(C(=O)CSc1ncn[nH]1)c1cccc2ccccc12,-5.37% (inactive),–
Cc1ccc(S(=O)(=O)c2c(Nc3cccc(Cl)c3)sc(C(=O)c3ccc4c(c3)OCO4)c2N)cc1,-2.28% (inactive),–
CN=C1S/C(=C\c2c(OC)cc(OC)cc2OC)C(=O)N1C,-16.8% (inactive),–
Cn1c(=O)c([N+](=O)[O-])c(Oc2ccccc2)c2ccccc21,–,2.82 µM (active)
O=C(CNC(=O)c1ccccc1)Oc1ccc([N+](=O)[O-])cc1,–,11.2 µM (active)
Cc1nccn1CCCNC(=O)CC1C(=O)NCCN1Cc1ccc(Cl)c(F)c1 (stereo unspecified),-32.5% (inactive),–
CC(=O)Oc1cc2c(C(=O)NCCN3CCOCC3)c(C)oc2c2ccccc12,–,25.1 µM (active)

SMILES,"activity change, negative = inhibition",Potency
CC(C)c1c(O)nc(SCCOc2ccc(Cl)cc2)[nH]c1=O,0.293% (inactive),–
O=C(CS(=O)(=O)c1ccccc1)Nc1ccc(S(=O)(=O)Nc2ccccn2)cc1,-21.9% (inactive),–
COc1ccc(C(=O)c2oc3ccccc3c2NC(=O)COc2cccc(C)c2)cc1,0.199% (inactive),–
CN(C)S(=O)(=O)c1ccc(NC(=O)N2CCOCC2)cc1,9.09% (inactive),–
COc1ccc(C(=O)C[n+]2ccc(C)cc2)cc1,3.8% (inactive),–
CC(OC(=O)CN1C(=O)COc2ccccc21)C(=O)NCc1ccc(F)cc1 (stereo unspecified),5.02% (inactive),–
Cc1cccc(-n2ccnc2SCC(=O)Nc2cccc3ccccc23)c1C,-0.262% (inactive),–
CC1=C(c2ccc(C)c(C)c2)S(=O)(=O)NC1=NCc1ccccc1Cl,0.753% (inactive),–
CN1C(=O)CC(N2CCN(c3ccccn3)CC2)C1=O (stereo unspecified),1.89% (inactive),–
CCn1cc(C(=O)NCc2ccccc2)c(=O)c2cc(S(=O)(=O)N3CCCCC3)ccc21,1.07% (inactive),–
O=C(CN1C(=O)CCn2nc(-c3ccccc3)cc21)NCc1ccccc1,10.6% (inactive),–
COc1ccc(C2CC(c3cccs3)=NN2c2ccc(F)cc2)cc1OC (stereo unspecified),–,56.2 µM (active)
Cc1oc2ccc(O)c(CN3CCCCC3)c2c1C(=O)Nc1cccc(C(F)(F)F)c1,9.2% (inactive),–
Cc1cccc(N(Cc2ccccc2)C(=O)c2ccccc2F)c1,-1.12% (inactive),–
COC(=O)c1ccccc1SC1CC(=O)N(c2cccc(C)c2)C1=O (stereo unspecified),–,50.1 µM (active)
COc1ccc(C(=O)c2c(C)oc3cc([N+](=O)[O-])c(O)c([N+](=O)[O-])c23)cc1,-31.7% (inactive),–
CCc1cnc2c(c1SCC(=O)N1CCC(C)CC1)c(=O)n(C)c(=O)n2C,-0.0016% (inactive),–
C/C(=C\c1ccco1)C1Nc2cccc3cccc(c23)N1,–,3.55 µM (active)
Cc1cccc(NC(=O)C2CCCN2S(=O)(=O)c2cccc3nsnc23)c1C (stereo unspecified),10.6% (inactive),–
Cc1ccc(S(=O)(=O)N(CC(=O)Nc2ccc(Cl)cc2Cl)c2ccccc2C)cc1,3.93% (inactive),–
O=C(NCc1ccc2c(c1)CCN2C(=O)c1ccccc1)c1ccccc1,2.49% (inactive),–
CN(Cc1ccccc1)S(=O)(=O)c1ccc(F)c(C(=O)Nc2cccc(Cl)c2Cl)c1,12.7% (inactive),–
CC(=O)N(C1=C(Cl)C(=O)c2ccccc2C1=O)c1ccc(C(=O)O)cc1,–,0.224 µM (active)
COc1ccc(/C=C2/SC(=O)N(CCCCCC(=O)Nc3ccccc3C(=O)O)C2=S)cc1,-1.67% (inactive),–
COc1ccc(N2CCN(Cc3nc4c(c(=O)[nH]c(=O)n4C)n3Cc3ccc(Cl)cc3)CC2)cc1,-14.2% (inactive),–
CNc1ccc(NC(C)=O)cc1[N+](=O)[O-],4.44% (inactive),–

SMILES,"activity change, negative = inhibition",Potency
Cc1ccc(C2CC(c3cccc(C)c3)n3nc(N)nc3N2)cc1 (stereo unspecified),4.95% (inactive),–
CCN1C(=O)[C@H]2[C@@H](c3ccc(SC4CCCCC4)c(OC)c3)N[C@@](Cc3ccccc3)(C(=O)OC)[C@H]2C1=O,-11.9% (inactive),–
CCC(C)NC(=O)CCCc1ccccc1 (stereo unspecified),0.801% (inactive),–
COCCN1C(=O)C(=O)/C(=C(/O)c2ccc(S(=O)(=O)N3CCOCC3)cc2)C1c1ccc(O)c(OC)c1 (stereo unspecified),-15.2% (inactive),–
CC(C)(C)c1cc(CN2CCN(CCC#N)CC2)cc(C(C)(C)C)c1O,–,2.24 µM (active)
CCOC(=O)c1cc2c(=O)n3ccccc3nc2n(CCCOC)c1=NC(=O)C(C)Oc1ccccc1 (stereo unspecified),-2.86% (inactive),–
Cc1cccc(NC(=O)c2nnn(CC(=O)Nc3ccc(C(C)C)cc3)c2N)c1C,0.461% (inactive),–
CCCCn1c(SCC(=O)N2CCCC2=O)nc2cc(S(N)(=O)=O)ccc21,-10.3% (inactive),–
O=C(CCS(=O)(=O)c1cc(Br)cc2c1N(C(=O)C1CC1)CC2)Nc1ccc(C(F)(F)F)cc1,-5.59% (inactive),–
COc1ccc(-c2csc3ncnc(N4CCN(S(=O)(=O)c5ccccc5C#N)CC4)c23)cc1,-8.78% (inactive),–
COc1ccc(NC(=O)COCc2cc(-c3ccco3)on2)cc1,0.166% (inactive),–
CCOc1ccc(CCNC(=O)CN(c2ccc(C)cc2)S(=O)(=O)N(C)C)cc1OCC,5.27% (inactive),–
Cc1ccc(-c2nn(-c3cccc(F)c3)cc2CNCCc2ccncc2)o1,-22.6% (inactive),–
Cc1cc(O)c(C(c2ccccc2)N2CCN(c3ccccc3F)CC2)c(=O)n1Cc1ccco1 (stereo unspecified),–,3.16 µM (active)
Cc1cc(C)cc(NC(c2nnc(-c3cccc(F)c3)o2)c2ccc(F)cc2Cl)c1 (stereo unspecified),-1.07% (inactive),–
CNC(=O)NC(=O)CSc1nnc(-c2ccc(F)cc2)n1CC1CCCO1 (stereo unspecified),6.86% (inactive),–
CCN1C(=O)[C@H]2[C@@H](c3ccc(-c4ccc(F)cc4)cc3)N[C@@](Cc3ccccc3)(C(=O)OC)[C@H]2C1=O,-34.4% (inactive),–
O=C(NC(=S)Nc1ccc(Cl)c(C(=O)O)c1)c1cncc(Br)c1,–,12.6 µM (active)
CN(C)C(CNC(=O)c1ccc(S(=O)(=O)NCc2ccco2)cc1)c1ccccc1 (stereo unspecified),-27% (inactive),–
Cc1ccc(NC2=C(c3ccc(C(F)(F)F)cc3)C(=O)c3ccccc32)cc1F,1.74% (inactive),–
COC(=O)c1ccc(CSc2ccc3nnc(-c4ccccc4)n3n2)o1,–,56.2 µM (active)
COc1ccc2c(c1OC)C(=O)OC2Nc1nc(-c2ccccc2)cs1 (stereo unspecified),–,3.16 µM (active)
CCc1cc2c(-c3ccccc3)cc(=O)oc2c2c1OCN(Cc1ccc(C)cc1)C2,-3.03% (inactive),–
Cc1ccc(Cl)cc1N1CCN(C(=O)C2CCC(CNS(=O)(=O)c3cccs3)CC2)CC1 (stereo unspecified),0.707% (inactive),–
O=C(Cc1ccc(Cl)cc1)NC(=S)Nc1ccccc1O,-7.71% (inactive),–
Cc1cn(C)c(CC(=O)NCc2ccccc2)c1C(=O)O,6.43% (inactive),–

SMILES,"activity change, negative = inhibition",Potency
Cc1ccc(Cl)cc1N1CCN(S(=O)(=O)c2cc3[nH]c(=O)c(=O)[nH]c3cc2C)CC1,-8.22% (inactive),–
COC(=O)C1=C(C)NC2=C(C(=O)c3ccccc32)C1c1ccc(-c2ccc(C(=O)O)cc2)o1 (stereo unspecified),–,20 µM (active)
Cc1nn(CC(=O)NCc2ccccn2)c(C)c1[N+](=O)[O-],3.91% (inactive),–
COC(=O)c1c(NC(=O)CCCOc2ccccc2)sc2c1CCC(C)C2 (stereo unspecified),-12.3% (inactive),–
CCOC(=O)c1ccc(N2C(=O)CC(Sc3nc(O)c(CC)c(=O)[nH]3)C2=O)cc1 (stereo unspecified),0% (inactive),–
Cc1ccc(Cl)cc1NC(=O)CCS(=O)(=O)c1ccc(Br)s1,-2.26% (inactive),–
CCCCCn1c(=O)[nH]c2cc(C(=O)Nc3ccc(F)cc3)ccc2c1=O,15.7% (inactive),–
COc1cccc(N2C(=O)C3CCCN3C2c2ccc(F)cc2)c1 (stereo unspecified),0.707% (inactive),–
N#C/C(=C\c1cccc(F)c1)c1nc(-c2cc3c(ccc4ccccc43)oc2=O)cs1,6.2% (inactive),–
COC(=O)c1ccccc1NC(=O)c1ccc2c(=O)n3c(nc2c1)CCCCC3,5.75% (inactive),–
Cc1cccc(NC(=O)CSc2nnc(CNC(=O)c3cccc(C)c3)n2-c2ccccc2)c1,7.13% (inactive),–
COc1ccc(C(c2nnnn2Cc2cccs2)N2CCN(c3ccccc3)CC2)cc1OC (stereo unspecified),–,44.7 µM (active)
O=C(CSc1nnc(-c2ccco2)o1)NCC(=O)c1ccccc1,–,44.7 µM (active)
O=C1CC(N2CCN(c3ccc(F)cc3)CC2)C(=O)N1c1ccccc1 (stereo unspecified),–,50.1 µM (active)
Cc1c(Cl)cccc1NC(=O)NCCCN1CCCC1=O,0.302% (inactive),–
CC(C)(C)n1cnnc1Sc1ccc([N+](=O)[O-])cn1,-25.2% (inactive),–
O=C(OCC(=O)c1c[nH]c2ccccc12)c1cccc(O)c1,1.01% (inactive),–
Cc1cc(N)n(-c2ccc(S(=O)(=O)N3CCCC3)cc2[N+](=O)[O-])n1,–,50.1 µM (active)
CCc1nn(CC(=O)N2CCN(c3cccc(C(F)(F)F)c3)CC2)c(=O)c2cc3occc3n12,-5.04% (inactive),–
CN(Cc1ccccc1)C(=O)c1cn(C)c2ccc(S(=O)(=O)N3CCCCC3)cc2c1=O,-7.29% (inactive),–
CN(C)c1cccc(C(=O)Nc2nc3ccc(S(=O)(=O)NC(C)(C)C)cc3s2)c1,-2.01% (inactive),–
O=C(CC1C(=O)NCCN1CC(c1ccccc1)c1ccccc1)NCC1CCOCC1 (stereo unspecified),-0.261% (inactive),–
Cc1ccc(-n2nc(-c3ccco3)cc2C(=O)NCc2cccnc2)cc1,–,3.55 µM (active)
